Drawing on PubChem BioAssay, this text covers composite z-score for 36 molecules.

The test system of the first experiment is Sam68 (KHDRBS1). The experiment in a line: Sam68 small-molecule binders, primary screen, biochemical, small-molecule microarray, 635 nm fluorescence (AID 1125).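 Further: score merges 667 nm channel intensity with signal to noise over triplicate slides.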 The conditions noted are these: small-molecule microarray binding, higher = more signal.
`CCCNC(=O)[C@@]1(c2ccc([N+](=O)[O-])cc2)CC(=O)N(C2CCCCC2)[C@@H]1c1ccc(CO)cc1I` displayed a composite z-score of 1.25.
With `COC(=O)C[C@H]1O[C@]2(C(=O)N(C)c3ccccc32)[C@@H](C)[C@@H]1[Si](C)(C)c1ccc(C)cc1`, the composite z-score is 1.16.
The same measure, in the same setting: the result for `COCCOC(=O)N1C(=O)[C@@]2(c3cc(C#CC4(O)CCCCCC4)ccc31)[C@H](c1ccccc1OCCO)N1[C@H](c3ccccc3)[C@H](c3ccccc3)OC(=O)[C@H]1[C@@H]2C(N)=O` reads 1.31; that for `CO[C@H]1O[C@H](CO)[C@@H](OC(=O)c2ccc(Br)cc2)[C@@H]2OC(=O)[C@@H](Cc3ccc4ccccc4c3)C/C=C/C[C@H](Cc3ccc4ccccc4c3)C(=O)O[C@@H]12`, 1.24.
On the same count and under the same terms, the result for `COCCCNC(=O)[C@]1(Cc2ccccc2N=[N+]=[N-])N=C(c2ccc(OCCCO)cc2)O[C@@H]1c1ccccc1N=[N+]=[N-]` reads 1.3; that for `C=CCOC(=O)[C@H]1[C@@H]2C(=O)O[C@@H](c3ccccc3)[C@@H](c3ccccc3)N2[C@@H](c2ccc(OCCOC(=O)[C@H]3C[C@H]4C(=O)N[C@@H](CCCC[N+](C)(C)C)C(=O)N4[C@H]3c3cccc(OCCO)c3)cc2)[C@]12C(=O)Nc1ccc(I)cc12`, 0.489.
Same read-out and setting: the result for `COc1ccc(NN2C(C(O)c3ccco3)C=CC3C(=O)N(C4CCCCC4)C(=O)C32)cc1` (stereo not drawn) reads 1.32; that for `O=C1NC(=O)C2C1C=CC(C(O)c1ccc(Br)cc1)N2Nc1ccccn1` (stereo not drawn), 0.0126; that for `C[C@]1(C(=O)O)c2ccccc2C(=O)N(Cc2ccccc2)[C@H]1c1ccc(CO)cc1`, -1.45.
`COCCOC(=O)N1C(=O)[C@@]2(c3cc(C#CC4(O)CCCCCC4)ccc31)[C@H](C(N)=O)[C@H]1C(=O)O[C@H](c3ccccc3)[C@H](c3ccccc3)N1[C@@H]2c1ccc(O)cc1` gave a composite z-score of 1.12.
Consider `CCN(CC)c1ccc(N2CC=CC34O[C@@H]5/C=C\CCC(C)OC(=O)C5[C@H]3C(=O)N(CCO)[C@@H]4C2=O)cc1` (stereo partly drawn), for which the composite z-score amounted to 0.153.
The same measure, in the same setting: the result for `CCOC(=O)C[C@H]1[C@H](OC(=O)c2ccccc2-c2ccccc2)[C@@H](NC(=O)CC(C)C)c2cc(OCCCO)ccc2N1C(=O)c1ccc2ccccc2n1` reads 0.569; that for `O=C1O[C@@H](c2ccccc2)[C@@H](c2ccccc2)N2[C@@H](c3ccccc3OCCO)[C@]3(C(=O)Nc4ccc(C#CC5=CCCCC5)cc43)[C@@H](C(=O)NC[C@H](O)c3ccccc3)[C@H]12`, 1.28.
On the same count and under the same terms, the result for `C=CCOC(=O)[C@@H]1[C@H]2C(=O)O[C@H](c3ccccc3)[C@H](c3ccccc3)N2[C@H](c2ccc(OCCOC(=O)[C@H]3C[C@H]4C(=O)N[C@@H](CC(C)C)C(=O)N4[C@H]3c3ccc(O)cc3)cc2)[C@@]12C(=O)Nc1ccc(I)cc12` reads 1.31.
`NCCCCCCNC(=O)[C@H]1C[C@H]2C(=O)N[C@@H](Cc3ccccc3)C(=O)N2[C@H]1c1ccc(O)cc1`: the composite z-score turned out to be 1.03.
Same read-out and setting: the result for `O=C1OCC=C[C@H]2OC34C=CCN(Cn5nnc6ccccc65)C(=O)[C@H]3N(CCCCCCO)C(=O)[C@@H]4[C@@H]12` (stereo partly drawn) reads 0.0126; that for `COc1ccc([Si](C)(C)[C@H]2[C@H](CCn3cc([C@H](O)c4ccccc4)nn3)O[C@@]3(C(=O)N(Cc4ccc(N5CCC5=O)cc4)c4ccccc43)[C@@H]2C)cc1`, 0.654.

For the next experiment, the system named is Chordin-like protein 2 (CHRDL2). The experiment in a line: CHRDL2 small-molecule binders, primary screen, biochemical, small-molecule microarray, 635 nm fluorescence (AID 1126).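 Further: printed compound slides probed with Chrdl2 protein at 4 µg/mL for 1 h at 4 C; score merges 667 nm emission intensity with signal to noise over three replicate slides.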 The conditions noted are these: small-molecule microarray binding, fluorescence 635 nm; higher = more signal.
Molecule `[N-]=[N+]=Nc1ccccc1[C@H]1OC(c2ccc(OCCCO)cc2)=N[C@@]1(CCS(=O)(=O)c1ccccc1)C(=O)N1CCCCC1` yielded a composite z-score of -0.106.
Still for that read-out and setting: the result for `CN(C)CCCNC(=O)[C@@H]1c2ccccc2C(=O)N(CC23CC4CC(CC(C4)C2)C3)[C@H]1c1ccc(CO)cc1` reads 0.452.
In the case of `COC(=O)[C@]1(CCS(=O)(=O)c2ccccc2)N=C(c2ccc(OCCCO)cc2)O[C@@H]1c1ccccc1CN=[N+]=[N-]`, the composite z-score is -0.0531.
`O=C(NC1CC1)[C@@H]1c2ccccc2C(=O)N(Cc2ccccc2)[C@H]1c1ccc(CO)cc1` displayed a composite z-score of -0.346.
`COC(=O)C1(Cc2ccccc2)C=C2C(=C(c3ccccc3)C(=O)C2C)CN1` (stereo not drawn) displayed a composite z-score of 0.0887.
The same measure, in the same setting: the result for `NC(N)=NCc1cn(CCc2c[nH]c3ccccc23)nn1` reads 0.866; that for `CC(=O)n1cc(C(O)C2C=CC3C(=O)N(c4ccccc4)C(=O)C3N2Nc2ccccc2)c2ccccc21` (stereo not drawn), 0.8; that for `CC(C)C(O)C1C=CC2C(=O)N(C)C(=O)C2N1N(c1ccccc1)c1ccccc1` (stereo not drawn), -1.17.
As for `C=C(CCCC)/C(=C/C[C@@H](OC(C)=O)c1ccc(CO)o1)c1cc(C(=O)OC)ccc1OC`, the composite z-score came to 0.182.
On the same count and under the same terms, the result for `COCCOC(=O)N1C(=O)[C@@]2(c3cc(C#Cc4ccc(OC)cc4)ccc31)[C@H](C(=O)N1CCCCCCC1)[C@H]1C(=O)O[C@H](c3ccccc3)[C@H](c3ccccc3)N1[C@@H]2c1ccc(O)cc1` reads 0.643; that for `C#CCNC(=O)[C@H](Cc1ccccc1)NC(=O)[C@@H](N=[N+]=[N-])C(C)C`, 0.747; that for `COc1c(C)cc(-c2cc3c(c(-c4ccccc4)n2)[Si](C(C)C)(C(C)C)OC3)cc1C`, 0.652.
Same read-out and setting: the result for `CN(C)CCCCNC(=O)[C@H]1C[C@H]2C(=O)N[C@@H](CCCCN(C)C)C(=O)N2[C@H]1c1cccc(OCCO)c1` reads 1.39.
The same measure, in the same setting: the result for `COC(=O)C1(Cc2ccccc2)C=C2C(=C(C(C)C)C(=O)C2C)CN1` (stereo not drawn) reads -1.3; that for `[N-]=[N+]=NCc1ccccc1C[C@@]1(C(N)=O)N=C(c2ccc(OCCCO)cc2)O[C@@H]1c1ccccc1CN=[N+]=[N-]`, -0.464; that for `C=CCNC(=O)[C@@H]1[C@H]2C(=O)O[C@H](c3ccccc3)[C@H](c3ccccc3)N2[C@H](c2ccccc2OCCO)[C@@]12C(=O)N(C(=O)OCCOC)c1ccc(C#CC3=CCCCC3)cc12`, 0.741.
`[N-]=[N+]=NCc1ccccc1C[C@@]1(C(=O)NCCN2CCOCC2)N=C(c2ccc(OCCCO)cc2)O[C@@H]1c1ccccc1N=[N+]=[N-]` yielded a composite z-score of -0.396.
Regarding `O=C1OCC=C[C@H]2OC34C=CCN(c5ccc(Cl)cc5)C(=O)[C@H]3N(CCCCCO)C(=O)[C@@H]4[C@@H]12` (stereo partly drawn), the composite z-score was -0.971.
The same measure, in the same setting: the result for `CN(C)C(=O)[C@]1(CCC(=O)OC(C)(C)C)N=C(c2ccc(OCCCO)cc2)O[C@@H]1c1ccccc1` reads -0.792.
Same read-out and setting: the result for `CCCNC(=O)[C@@]1(c2ccc([N+](=O)[O-])cc2)CC(=O)N(C2CCCCC2)[C@@H]1c1ccc(CO)cc1I` reads -0.0452; that for `COC(=O)C[C@H]1O[C@]2(C(=O)N(C)c3ccccc32)[C@@H](C)[C@@H]1[Si](C)(C)c1ccc(C)cc1`, 0.0565; that for `COCCOC(=O)N1C(=O)[C@@]2(c3cc(C#CC4(O)CCCCCC4)ccc31)[C@H](c1ccccc1OCCO)N1[C@H](c3ccccc3)[C@H](c3ccccc3)OC(=O)[C@H]1[C@@H]2C(N)=O`, 0.476.
Same read-out and setting: the result for `CO[C@H]1O[C@H](CO)[C@@H](OC(=O)c2ccc(Br)cc2)[C@@H]2OC(=O)[C@@H](Cc3ccc4ccccc4c3)C/C=C/C[C@H](Cc3ccc4ccccc4c3)C(=O)O[C@@H]12` reads -0.517.
Turning to `COCCCNC(=O)[C@]1(Cc2ccccc2N=[N+]=[N-])N=C(c2ccc(OCCCO)cc2)O[C@@H]1c1ccccc1N=[N+]=[N-]`, the composite z-score was -0.502.
The same measure, in the same setting: the result for `C=CCOC(=O)[C@H]1[C@@H]2C(=O)O[C@@H](c3ccccc3)[C@@H](c3ccccc3)N2[C@@H](c2ccc(OCCOC(=O)[C@H]3C[C@H]4C(=O)N[C@@H](CCCC[N+](C)(C)C)C(=O)N4[C@H]3c3cccc(OCCO)c3)cc2)[C@]12C(=O)Nc1ccc(I)cc12` reads 0.578.
Still for that read-out and setting: the result for `COc1ccc(NN2C(C(O)c3ccco3)C=CC3C(=O)N(C4CCCCC4)C(=O)C32)cc1` (stereo not drawn) reads 0.0446.
On to `O=C1NC(=O)C2C1C=CC(C(O)c1ccc(Br)cc1)N2Nc1ccccn1` (stereo not drawn), for which the composite z-score came to 0.913.
On the same count and under the same terms, the result for `C[C@]1(C(=O)O)c2ccccc2C(=O)N(Cc2ccccc2)[C@H]1c1ccc(CO)cc1` reads -1.48; that for `COCCOC(=O)N1C(=O)[C@@]2(c3cc(C#CC4(O)CCCCCC4)ccc31)[C@H](C(N)=O)[C@H]1C(=O)O[C@H](c3ccccc3)[C@H](c3ccccc3)N1[C@@H]2c1ccc(O)cc1`, 0.47; that for `CCN(CC)c1ccc(N2CC=CC34O[C@@H]5/C=C\CCC(C)OC(=O)C5[C@H]3C(=O)N(CCO)[C@@H]4C2=O)cc1` (stereo partly drawn), -1.01.
For `CCOC(=O)C[C@H]1[C@H](OC(=O)c2ccccc2-c2ccccc2)[C@@H](NC(=O)CC(C)C)c2cc(OCCCO)ccc2N1C(=O)c1ccc2ccccc2n1`, the composite z-score was determined as 0.224.
Still for that read-out and setting: the result for `O=C1O[C@@H](c2ccccc2)[C@@H](c2ccccc2)N2[C@@H](c3ccccc3OCCO)[C@]3(C(=O)Nc4ccc(C#CC5=CCCCC5)cc43)[C@@H](C(=O)NC[C@H](O)c3ccccc3)[C@H]12` reads 0.478; that for `C=CCOC(=O)[C@@H]1[C@H]2C(=O)O[C@H](c3ccccc3)[C@H](c3ccccc3)N2[C@H](c2ccc(OCCOC(=O)[C@H]3C[C@H]4C(=O)N[C@@H](CC(C)C)C(=O)N4[C@H]3c3ccc(O)cc3)cc2)[C@@]12C(=O)Nc1ccc(I)cc12`, 0.959; that for `NCCCCCCNC(=O)[C@H]1C[C@H]2C(=O)N[C@@H](Cc3ccccc3)C(=O)N2[C@H]1c1ccc(O)cc1`, -0.14.
Same read-out and setting: the result for `O=C1OCC=C[C@H]2OC34C=CCN(Cn5nnc6ccccc65)C(=O)[C@H]3N(CCCCCCO)C(=O)[C@@H]4[C@@H]12` (stereo partly drawn) reads -0.743.
Still for that read-out and setting: the result for `COc1ccc([Si](C)(C)[C@H]2[C@H](CCn3cc([C@H](O)c4ccccc4)nn3)O[C@@]3(C(=O)N(Cc4ccc(N5CCC5=O)cc4)c4ccccc43)[C@@H]2C)cc1` reads 0.786.
